Source: PubChem BioAssay
HCV NS3h FP: hepatitis C NS3 helicase inhibition, primary screen | NS3h Cy5-dT15 DNA binding, fluorescence polarization | inhibition, % at 100 µM | 1.6% of 16,000 active | AID 687043;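 active means inhibition above the average over every tested compound plus 3 SD, cut at about 40% in these data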
Cy5 interf NS3h: Cy5 fluorescence interference, HCV helicase counter-screen; Cy5-dT15 DNA with NS3h; actives lie on both sides; signal over control mean, under 1 quenches; fluorescence interference ratio at 100 µM; 6% of 16,000 active;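 active means compound fluorescence over control fluorescence at most 0.8, a quencher, or at least a set upper limit, an enhancer; inactive means ratio between 0.8 and the set upper limit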
HCV NS3h conf: confirmation of hepatitis C virus NS3 helicase inhibitors | AID 720485 | 20% of 240 active | shares compounds with HCV NS3h FP | NS3h binding to Cy5-dT15 DNA, fluorescence polarization | inhibition, % at 100 µM;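 active means percent inhibition of 50% or more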
SSB-DNA FP CB: disrupts E. coli SSB binding to DNA in counter-screen | shares compounds with HCV NS3h FP | AID 720486 | inhibition, % at 100 µM | 40% of 240 active | E. coli SSB binding Cy5-dT15, fluorescence polarization;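 active means inhibition of at least 50%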;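 further: displacers lower Cy5 polarization so higher inhibition means more SSB displaced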
Target sequence (P0AGE0 whole entry, looked up): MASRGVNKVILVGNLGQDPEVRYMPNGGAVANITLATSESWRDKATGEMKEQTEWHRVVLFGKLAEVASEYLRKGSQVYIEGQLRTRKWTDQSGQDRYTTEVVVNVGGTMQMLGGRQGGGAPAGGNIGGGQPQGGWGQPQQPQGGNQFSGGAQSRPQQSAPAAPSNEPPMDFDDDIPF
Cy5 SSB fluor CB: counter-screen for HCV NS3 helicase inhibitors: fluorescence interference. shares compounds with HCV NS3h FP. Cy5-dT15/E. coli SSB fluorescence interference; actives lie on both sides. fluorescence interference ratio at 100 µM. 8% of 240 active. AID 720487;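 active means fluorescence interference ratio at or above 1.2, signal boosting, or at or below 0.8, signal quenching; inactive means ratio between 0.8 and 1.2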;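 further: ratio of compound well signal to mean negative control signal so 1 means no effect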
Cy5 fluor confirm: Cy5 fluorescence interference, confirmation counter-screen | shares compounds with HCV NS3h FP | Cy5-dT15 DNA/NS3h fluorescence interference counterscreen | fluorescence interference ratio at 100 µM, hits read low | 44% of 240 active | AID 720489;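 active means fluorescence interference ratio at or below 0.8 quencher or at or above a set limitenhancer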;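 further: ratio of compound fluorescence to mean of negative controls so 1 means no interference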
Active calls of the source: *; / = not tested or not shown; + = active, no number. Only some compounds are listed: those with a hit (about 7.6% of all), similar ones and a draw of the others.

SMILES	HCV NS3h FP	Cy5 interf NS3h	HCV NS3h conf	SSB-DNA FP CB	Cy5 SSB fluor CB	Cy5 fluor confirm
O=C(Nc1ccc2c(c1)oc1ccccc12)c1cccc2ccccc12	5.2	0.947	/	/	/	/
O=C(NC(=S)Nc1ccc2oc(-c3ccc(Cl)cc3)nc2c1)c1ccccc1	17.1	0.994	/	/	/	/
CCOc1cccc(-c2nc3cc(C)ccc3o2)c1	-0.3	1.06	/	/	/	/
O=c1oc2ccccc2c(O)c1C=C1C=Nc2ccccc21	45.5*	1.03	30.9	39.3	0.906	0.957
O=C(NCc1ccccc1)c1nn2c(C(F)(F)F)cc(-c3cccs3)nc2c1Cl	17.8	1.01	/	/	/	/
N#C/C(=C\c1ccc(-c2ccccc2Cl)o1)C(=O)Nc1cccc2ncccc12	1.9	0.951	/	/	/	/
CC1CC(C)CN(C(=O)c2ccc(Cl)cc2)C1 (stereo not drawn)	-4.9	1.05	/	/	/	/
Cn1c(/C=C/c2ccc(C(=O)c3ccccc3)o2)nc2ccccc21	50.8*	1.11	20.3	24.8	0.915	0.923
COc1c(Cl)ccc(Cl)c1C(=O)Nc1c(C)cccc1C(C)C	5.0	1.09	/	/	/	/
O=C1C(Cl)=CC(=NS(=O)(=O)c2ccc(Cl)cc2)C(Cl)=C1Cl	84.6*	0.982	55.2*	80.6*	0.769*	0.824
O=C1NN(c2ccccc2)C(=O)/C1=C/c1ccc(Br)o1	93.5*	1	52.0*	107.3*	0.881	0.792*
O=C1NC(=S)S/C1=C/c1ccccc1OS(=O)(=O)c1ccccc1[N+](=O)[O-]	2.2	0.943	/	/	/	/
O=C(NC(=S)Nc1ccc2oc(-c3ccc(Cl)c(Cl)c3)nc2c1)c1ccccc1	102.4*	1.2*	17.1	38.1	0.97	0.796*
CCc1c(C)c(C#N)c2nc3ccccc3n2c1N1CCN(C)CC1	0.3	1.04	/	/	/	/
O=C1C2C3C=CC(C3)C2C(=O)N1c1cccc(Oc2cccc(Oc3cccc(N4C(=O)C5C6C=CC(C6)C5C4=O)c3)c2)c1 (stereo not drawn)	-1.4	0.865	/	/	/	/
COc1cc(/C=C(\C#N)C(=O)Nc2ccc(F)cc2)c([N+](=O)[O-])cc1OC	0.4	1.06	/	/	/	/
COc1cccc(C(=O)Nc2ccc(N3CCN(C(C)=O)CC3)cc2)c1	3.4	1.03	/	/	/	/
Cc1ccc(N2C(=O)c3ccc(C(=O)Nc4ccc(O)cc4)cc3C2=O)cc1C	-5.8	1.01	/	/	/	/
Cc1ccc(OCCOc2cccc(/C=C3/SC(=S)N(C)C3=O)c2)cc1C	26.0	0.949	/	/	/	/
CCN(CC)c1ccc(/C=C/c2[nH]c(=O)[nH]c(=O)c2[N+](=O)[O-])c(OC)c1	53.5*	0.918	8.7	18.7	0.869	0.872
O=C(Nc1ccccc1)C1C(c2ccccc2)=C1c1ccccc1	9.7	1.01	/	/	/	/
CCNC(=O)C(=O)Nc1ccccc1OCC	4.0	0.965	/	/	/	/
COc1cc(C=C2C(=O)NC(=O)NC2=O)cc([N+](=O)[O-])c1O	47.8*	0.89	34.1	60.0*	0.886	0.946
O=C(NC(=S)N1CCOCC1)c1ccccc1	109.9*	0.403*	0.2	-6.8	0.981	0.974
CN1C(=O)C(=O)N(CC(=O)NCc2ccco2)C1=O	73.5*	0.755*	27.7	13.8	0.768*	0.836
SMILES	HCV NS3h FP	Cy5 interf NS3h	HCV NS3h conf	SSB-DNA FP CB	Cy5 SSB fluor CB	Cy5 fluor confirm
O=C(Nc1ccc(-c2nc3ccccc3c(=O)o2)cc1)c1ccccc1F	-1.6	0.885	/	/	/	/
Cc1ccc(NC(=O)C(=O)NCCN2CCN(S(C)(=O)=O)CC2)cc1	8.8	0.963	/	/	/	/
Cc1ccc(-c2nnc(SCC(=O)Nc3ccc(F)cc3)o2)cc1	61.9*	0.869	40.4	32.0	0.999	0.851
CC(=O)Nc1ccc(N2C(=O)/C(=C/c3ccc([N+](=O)[O-])cc3)C=C2c2ccccc2)cc1	37.3	1.38*	11.8	35.7	1.11	0.991
COc1ccc(C(=O)CSc2nc3ccccc3c(=O)[nH]2)cc1	0.7	1.06	/	/	/	/
Cc1cc(C)c([N+](=O)[O-])cc1-c1ccc(/C=c2\sc3nc4ccccc4n3c2=O)o1	120.8*	1.56*	14.0	32.0	0.933	0.828
CCOC(=O)c1[nH]c(=O)[nH]c1CSc1ccccn1	43.8*	1.04	1.3	13.8	0.933	0.901
Cc1cccc(/C(N)=N\OC(=O)COc2ccc(Cl)cc2)c1	14.4	1.06	/	/	/	/
O=C(/C=C/c1ccco1)Nc1ccc(Br)cn1	-1.9	0.95	/	/	/	/
COC(=O)c1ccccc1NC(=O)c1ccncc1	-5.0	1.01	/	/	/	/
COC(=O)c1ccc(-n2c(C)cc(/C=C3\C(=O)NC(=O)N(c4ccc(OC)cc4)C3=O)c2C)cc1	4.7	0.986	/	/	/	/
O=C(O/N=C(\c1ccncc1)c1ccc([N+](=O)[O-])cc1)c1ccccc1F	11.5	0.988	/	/	/	/
Cc1ccc(NC(=O)CN(c2cc(Cl)cc(Cl)c2)S(C)(=O)=O)cc1	7.1	0.989	/	/	/	/
O=[N+]([O-])c1ccc(NC(=NS(=O)(=O)c2ccccc2)c2ccccc2)cc1	10.4	0.937	/	/	/	/
Cc1cccc(-c2noc(-c3ccc(Cl)cc3Cl)n2)c1	15.7	1.1	/	/	/	/
CCOc1cc(/C=C2\C(=O)NN(c3ccc(Cl)c(Cl)c3)C2=O)ccc1OC(C)=O	37.7	0.843	28.8	11.4	0.881	0.867
Cn1c(CC(O)(c2ccccc2)c2ccccc2)nc2ccccc21	11.9	1.06	/	/	/	/
O=C(Nc1ccc(F)c([N+](=O)[O-])c1)c1ccc2ccccc2c1	38.8	0.73*	40.4	50.2*	0.698*	0.776*
CN1C(=O)/C(=C/c2ccc(-c3ccc(C(=O)O)cc3)o2)SC1=S	76.1*	1.24*	10.8	34.5	0.917	0.985
NC1=NN(c2ccc(N)cc2)CC1	+	0.0757*	90.1*	100.0*	0*	0.0718*
Cn1c(-c2nc3ccccc3n2C)nc2ccccc21	5.0	0.939	/	/	/	/
COc1ccc(C2=C/C(=C/c3cccs3)C(=O)O2)cc1	27.2	1.05	/	/	/	/
O=C1NC(=Nc2ccc(O)cc2)S/C1=C\c1ccccc1	45.9*	1.15	11.8	11.4	0.942	0.976
COc1cc(/C=N\N2C(=O)C3C4C=CC(CC4)C3C2=O)cc(I)c1OC (stereo not drawn)	14.2	1	/	/	/	/
Cc1ccc(CNC(=O)C(=O)NC(C)C)cc1	11.9	1.11	/	/	/	/
SMILES	HCV NS3h FP	Cy5 interf NS3h	HCV NS3h conf	SSB-DNA FP CB	Cy5 SSB fluor CB	Cy5 fluor confirm
COc1cc(C=C2C(=O)NC(=O)NC2=O)cc(Br)c1OCc1ccc([N+](=O)[O-])cc1	73.4*	0.729*	19.3	44.2	0.855	0.581*
COc1ccc(OC)c(NC(=O)c2ccc(Cl)c(Cl)c2)c1	11.9	0.994	/	/	/	/
C=CCc1cccc2cc(C(=O)Nc3cccc4c3C(=O)c3ccccc3C4=O)c(=O)oc12	58.4*	0.942	-0.8	-3.2	1	1
O=c1[nH]c(=S)n(-c2ccccc2F)c(O)c1C=C1C=CC=N1	113.7*	0.575*	47.8	127.9*	0.738*	0.598*
O=C(Nc1cc(NC(=O)c2ccccc2)cc(C(=O)Nc2nccs2)c1)c1ccccc1	-0.6	1.04	/	/	/	/
COc1cc(/C=C/c2[nH]c(=O)[nH]c(=O)c2[N+](=O)[O-])cc(Br)c1OCc1ccccc1	12.6	1.08	/	/	/	/
O=[N+]([O-])c1cc(Cl)ccc1NCCNS(=O)(=O)c1ccc(Cl)cc1	6.9	0.998	/	/	/	/
O=C1NN(c2ccccc2)C(=O)/C1=C/c1ccc(-c2ccc(C(=O)O)cc2)o1	25.8	0.991	/	/	/	/
